Test results published in the supplement of paper PMC8728848.
The entries come from a sample that favours the strongest signals as a whole.

Key:
Experiment in all cases: glycan array binding signal (z-score within array); higher = stronger binding
Conditions in all cases: glycan notation: IUPAC condensed, linker removed
[1] = target: Fuc(a1-2)Gal(b1-3)GalNAc(a1-3)[Fuc(a1-2)]Gal(b1-4)GlcNAc
Method in brief: (§1)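 Negative Z-scores can be read as non-binding. The Z-score is calculated within each array and then averaged across arrays of one protein sequence at different concentrations or buffers and across linkers. Arrays, 3228 in all, were curated from the Consortium for Functional Glycomics database and kept only where the protein sequence was available.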

[2] = target: Fuc(a1-2)Gal(b1-3)[Fuc(a1-4)]GlcNAc(b1-2)Man(a1-3)[Fuc(a1-2)Gal(b1-3)[Fuc(a1-4)]GlcNAc(b1-2)Man(a1-3)]Man(b1-4)GlcNAc(b1-4)GlcNAc
Method in brief: as §1

[3] = target: Fuc(a1-2)Gal(b1-4)GlcNAc(b1-2)[Fuc(a1-2)Gal(b1-4)GlcNAc(b1-4)]Man(a1-3)[Fuc(a1-2)Gal(b1-4)GlcNAc(b1-2)Man(a1-6)]Man(b1-4)GlcNAc(b1-4)GlcNAc
Method in brief: as §1

[4] = target: Fuc(a1-2)Gal(b1-4)GlcNAc(b1-6)GalNAc
Method in brief: as §1

[5] = target: Fuc(a1-2)Gal(b1-4)[Fuc(a1-3)]GlcNAc(b1-2)Man(a1-3)[Fuc(a1-2)Gal(b1-4)[Fuc(a1-3)]GlcNAc(b1-2)Man(a1-6)]Man(b1-4)GlcNAc(b1-4)[Fuc(a1-6)]GlcNAc
Method in brief: as §1

[6] = target: Fuc(a1-2)Gal(b1-4)[Fuc(a1-3)]GlcNAc(b1-3)GalNAc
Method in brief: as §1

[7] = target: Fuc(a1-2)Gal3S(b1-4)GlcNAc
Method in brief: as §1

[8] = target: Fuc(a1-2)[Gal(a1-3)]Gal
Method in brief: as §1

[9] = target: Fuc(a1-2)[Gal(a1-3)]Gal(b1-3)GlcNAc(b1-2)Man(a1-3)[Fuc(a1-2)[Gal(a1-3)]Gal(b1-3)GlcNAc(b1-2)Man(a1-6)]Man(b1-4)GlcNAc(b1-4)[Fuc(a1-6)]GlcNAc
Method in brief: as §1

[10] = target: Fuc(a1-2)[Gal(a1-3)]Gal(b1-4)GlcNAc(b1-2)Man(a1-3)[Fuc(a1-2)[Gal(a1-3)]Gal(b1-4)GlcNAc(b1-2)Man(a1-6)]Man(b1-4)GlcNAc(b1-4)GlcNAc
Method in brief: as §1

[11] = target: Fuc(a1-2)[GalNAc(a1-3)]Gal(b1-3)GlcNAc(b1-2)Man(a1-3)[Fuc(a1-2)[GalNAc(a1-3)]Gal(b1-3)GlcNAc(b1-2)Man(a1-6)]Man(b1-4)GlcNAc(b1-4)[Fuc(a1-6)]GlcNAc
Method in brief: as §1

[12] = target: Fuc(a1-2)[GalNAc(a1-4)]Gal(b1-4)GlcNAc
Method in brief: as §1

[13] = target: Fuc(a1-3)GlcNAc
Method in brief: as §1

[14] = target: Fuc(a1-3)[Gal(b1-4)]GlcNAc(b1-6)GalNAc
Method in brief: as §1

[15] = target: Fuc(a1-3)[Gal(b1-4)]GlcNAc6S
Method in brief: as §1

[16] = target: Fuc(a1-3)[GalNAc(b1-4)]GlcNAc6S
Method in brief: as §1

[17] = target: Gal(a1-3)Gal(b1-4)Glc
Method in brief: as §1

[18] = target: Gal(a1-3)[Gal(a1-4)]Gal(b1-4)GlcNAc
Method in brief: as §1

[19] = target: Gal(b1-3)GlcNAc(b1-2)Man
Method in brief: as §1

[20] = target: Gal(b1-3)GlcNAc(b1-3)Gal(b1-4)Glc
Method in brief: as §1

[21] = target: Gal(b1-4)Glc
Method in brief: as §1

[22] = target: Gal(b1-4)GlcNAc(b1-3)Gal(b1-4)GlcNAc(b1-2)Man(a1-3)[Gal(b1-4)GlcNAc(b1-3)Gal(b1-4)GlcNAc(b1-2)Man(a1-6)]Man(b1-4)GlcNAc(b1-4)GlcNAc
Method in brief: as §1

[23] = target: Gal(b1-4)GlcNAc(b1-3)Gal(b1-4)GlcNAc(b1-3)Gal(b1-4)GlcNAc(b1-2)Man(a1-3)[Gal(b1-4)GlcNAc(b1-3)Gal(b1-4)GlcNAc(b1-3)Gal(b1-4)GlcNAc(b1-2)Man(a1-6)]Man(b1-4)GlcNAc(b1-4)GlcNAc
Method in brief: as §1

[24] = target: Gal3S(b1-4)Glc
Method in brief: as §1

[25] = target: Gal3S4S(b1-4)GlcNAc
Method in brief: as §1

[26] = target: GalNAc6S(b1-4)GlcNAc
Method in brief: as §1

[27] = target: Glc(a1-6)Glc(a1-6)Glc
Method in brief: as §1

[28] = target: GlcNAc(a1-4)Gal(b1-4)GalNAc
Method in brief: as §1

[29] = target: GlcNAc(b1-2)[GlcNAc(b1-6)]Man(a1-6)[GlcNAc(b1-4)][GlcNAc(b1-2)Man(a1-3)]Man(b1-4)GlcNAc(b1-4)GlcNAc
Method in brief: as §1

[30] = target: GlcNAc(b1-3)Gal(b1-4)GlcNAc(b1-3)Gal(b1-4)GlcNAc(b1-2)Man(a1-3)[GlcNAc(b1-3)Gal(b1-4)GlcNAc(b1-3)Gal(b1-4)GlcNAc(b1-2)Man(a1-6)]Man(b1-4)GlcNAc(b1-4)GlcNAc
Method in brief: as §1

B1: PX14375A-pdi-503-28-503 (Parabacteroides distasonis) (protein)
chain: PLGSPEAGDISEERQAFLRLTAVYSVMKDFRYTWSMQCFGDVLSNDATYSGSSNDAQTFTLLENYQYQADHTEILNKYRYSYQCINKANLFIRDMEMADDALFSKYDKEQMIGEAKFIRAYTYFELVKTFGGVPCYTGVLDLDHERLGRASVEEIYSVIEQDLNDAVSVLPKKSEVANYESSYAGRITKGAAIAMQTRIYLYEKKYDEVKKAFEKFQNECGGEYSLVAPEDYTWQFSLDGEHCSSSILEVNMYNSSTQSSYNVNNGNRHVLMSMPRNMTIGFGCAQPTQALADAYDAEGDVIRKKTTLLSTEEAIEIETAAKGDVAPVTDDRTGWYNRKLYLAPGQREENRGNNQPTNLRLIRLAEVYLNYAEACYFSGDIANAQKYLNEVRSHVNLAPKNHTGSQLFEDIMNERHLEFGMEGFRFFDVVRVGWGEKVFNGTKKAEFGAKTPFSAGAEVLPIPQTEIDISDGLITN
- glycan array binding signal (z-score) [1]: -1
- glycan array binding signal (z-score) [2]: 0.809
- glycan array binding signal (z-score) [3]: 1.43
- glycan array binding signal (z-score) [4]: 0.828
- glycan array binding signal (z-score) [5]: -0.25
- glycan array binding signal (z-score) [6]: -0.279
- glycan array binding signal (z-score) [7]: 0.279
- glycan array binding signal (z-score) [8]: 0.139
- glycan array binding signal (z-score) [9]: 1.43
- glycan array binding signal (z-score) [10]: -0.223
- glycan array binding signal (z-score) [11]: -0.166
- glycan array binding signal (z-score) [12]: -0.304
- glycan array binding signal (z-score) [13]: -0.753
- glycan array binding signal (z-score) [14]: -0.205
- glycan array binding signal (z-score) [15]: 0.08
- glycan array binding signal (z-score) [16]: 0.949
- glycan array binding signal (z-score) [17]: -0.124
- glycan array binding signal (z-score) [18]: 2.05
- glycan array binding signal (z-score) [19]: -0.555
- glycan array binding signal (z-score) [20]: 10.3
- glycan array binding signal (z-score) [21]: -0.065
- glycan array binding signal (z-score) [22]: 5.38
- glycan array binding signal (z-score) [23]: 2.49
- glycan array binding signal (z-score) [24]: -0.196
- glycan array binding signal (z-score) [25]: -0.718
- glycan array binding signal (z-score) [26]: -0.507
- glycan array binding signal (z-score) [27]: -0.184
- glycan array binding signal (z-score) [28]: 0.594
- glycan array binding signal (z-score) [29]: -0.508
- glycan array binding signal (z-score) [30]: 1.59
